Test results from the supplement of paper PMC10849652.
Of roughly 7,900 targets only a part is listed; those with a hit were picked by preference. About 0.6% of all pairs of compound and target were hits.

Legend:
Assay in all cases: log2 fold change, soluble protein after heating vs DMSO (PISA); higher = thermal stabilisation; K562 cells, 10 uM, 30 min; active = over 0.2 and 3.5 SD of the protein, either way, in both replicates (recomputed)
bafetinib = compound: Cc1ccc(NC(=O)c2ccc(CN3CC[C@H](N(C)C)C3)c(C(F)(F)F)c2)cc1Nc1nccc(-c2cncnc2)n1 [bafetinib]
In short: (§1)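 K562 cells (2×10^6 cells/mL) were treated with 10 μM compound for 30 min, and aliquots were heated for 3 min over 48°C-58°C. Pooled aliquots were extracted in PBS with 0.5% NP-40 at 4°C, and the supernatant after 21,000xg for 90 min was measured by TMTpro 16plex LC-MS/MS with channel sums equalised. Reported thermal stability, relative to control samples and from duplicates, is a log2 fold change.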

[1] = compound: Cc1cccc(CC(=O)N2CCc3c2ccc(-c2cn(C)c4ncnc(N)c24)c3F)n1
In short: as §1

nilotinib = compound: Cc1cn(-c2cc(NC(=O)c3ccc(C)c(Nc4nccc(-c5cccnc5)n4)c3)cc(C(F)(F)F)c2)cn1 [nilotinib]
In short: as §1

[2] = compound: Cc1nc(Nc2n[nH]c3c2CN(C(=O)N[C@H](CN(C)C)c2ccccc2)C3(C)C)c2sccc2n1
In short: as §1

dasatinib = compound: Cc1nc(Nc2ncc(C(=O)Nc3c(C)cccc3Cl)s2)cc(N2CCN(CCO)CC2)n1 [dasatinib]
In short: as §1

[3] = compound: Cc1ncc(-c2ccnc(Nc3ccc(S(C)(=O)=O)cc3)n2)n1C(C)C
In short: as §1

[4] = compound: Cn1cc(-c2ccc3c(c2)CCN3C(=O)Cc2cccc(C(F)(F)F)c2)c2c(N)ncnc21
In short: as §1

[5] = compound: Cn1cc(-c2ccc3nnc(C(F)(F)c4ccc5ncccc5c4)n3n2)cn1
In short: as §1

tipifarnib = compound: Cn1cncc1[C@@](N)(c1ccc(Cl)cc1)c1ccc2c(c1)c(-c1cccc(Cl)c1)cc(=O)n2C [tipifarnib]
In short: as §1

mubritinib = compound: FC(F)(F)c1ccc(/C=C/c2nc(COc3ccc(CCCCn4ccnn4)cc3)co2)cc1 [mubritinib]
In short: as §1

[6] = compound: NC(=O)Nc1cc(-c2cccc(F)c2)sc1C(=O)N[C@H]1CCCNC1
In short: as §1

[7] = compound: NC(=O)c1cnc(N[C@@H]2CCCC[C@@H]2N)nc1Nc1cccc(-n2nccn2)c1
In short: as §1

[8] = compound: NC1(c2ccc(-c3nc4ccn5c(=O)[nH]nc5c4cc3-c3ccccc3)cc2)CCC1
In short: as §1

[9] = compound: NCC(=O)Nc1ccc(-n2nc(C(F)(F)F)cc2-c2ccc3c(ccc4ccccc43)c2)cc1
In short: as §1

entinostat = compound: Nc1ccccc1NC(=O)c1ccc(CNC(=O)OCc2cccnc2)cc1 [entinostat]
In short: as §1

vorinostat = compound: O=C(CCCCCCC(=O)Nc1ccccc1)NO [vorinostat]
In short: as §1

citarinostat = compound: O=C(CCCCCCNC(=O)c1cnc(N(c2ccccc2)c2ccccc2Cl)nc1)NO [citarinostat]
In short: as §1

silmitasertib = compound: O=C(O)c1ccc2c(c1)nc(Nc1cccc(Cl)c1)c1ccncc12 [silmitasertib]
In short: as §1

[10] = compound: O=C1NC(=O)C(c2cnc3ccccn23)=C1c1cn2c3c(cc(F)cc13)CN(C(=O)N1CCCCC1)CC2
In short: as §1

[11] = compound: c1cc(OCCN2CCCCC2)cc(-c2n[nH]c3ccc(-c4nnc[nH]4)cc23)c1
In short: as §1

Measured: log2 fold change

DNAJB12 (UniProt Q9NXW2)
UniProt Q9NXW2, sequence (Q9NXW2 whole entry, looked up): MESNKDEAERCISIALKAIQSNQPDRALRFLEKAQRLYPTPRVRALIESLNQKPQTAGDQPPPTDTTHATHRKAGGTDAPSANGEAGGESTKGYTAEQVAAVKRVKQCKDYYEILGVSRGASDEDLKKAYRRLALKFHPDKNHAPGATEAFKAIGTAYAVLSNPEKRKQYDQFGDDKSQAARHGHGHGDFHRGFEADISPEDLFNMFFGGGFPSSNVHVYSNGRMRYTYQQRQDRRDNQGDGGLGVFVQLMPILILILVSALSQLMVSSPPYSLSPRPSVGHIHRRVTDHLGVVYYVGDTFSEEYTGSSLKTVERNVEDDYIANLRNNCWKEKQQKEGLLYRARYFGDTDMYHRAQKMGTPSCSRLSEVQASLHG
inactive: bafetinib -0.057 | [1] 0.007 | nilotinib -0.158 | [2] 0.041 | dasatinib -0.068 | [3] 0.015 | [4] -0.04 | [5] -0.039 | tipifarnib 0.016 | mubritinib 0.01 | [6] -0.03 | [7] -0.018 | [8] -0.048 | [9] -0.029 | entinostat 0.001 | vorinostat 0.027 | citarinostat 0.027 | silmitasertib 0.079 | [10] -0.038 | [11] 0.002

DNAH5 (UniProt Q8TE73)
inactive: bafetinib -0.065 | [1] -0.084 | nilotinib -0.006 | [2] 0.015 | dasatinib 0.085 | [3] -0.015 | [4] 0 | [5] -0.06 | tipifarnib 0.267 | mubritinib 0.032 | [6] -0.029 | [8] -0.077 | [9] 0.016 | entinostat -0.037 | vorinostat -0.103 | citarinostat 0.047 | silmitasertib 0.001 | [10] 0.014 | [11] 0.029

EIF2AK1 (UniProt Q9BQI3)
inactive: bafetinib -0.162 | [1] 0.171 | dasatinib -0.068 | [4] 0.19 | [5] 0 | tipifarnib -0.035 | mubritinib -0.025 | [6] -0.034 | [7] 0.018 | [8] -0.023 | [9] 0.001 | entinostat 0.129 | vorinostat -0.058 | silmitasertib 0 | [10] 0.133

DOP1A (UniProt Q5JWR5)
UniProt Q5JWR5, sequence (Q5JWR5 whole entry, looked up): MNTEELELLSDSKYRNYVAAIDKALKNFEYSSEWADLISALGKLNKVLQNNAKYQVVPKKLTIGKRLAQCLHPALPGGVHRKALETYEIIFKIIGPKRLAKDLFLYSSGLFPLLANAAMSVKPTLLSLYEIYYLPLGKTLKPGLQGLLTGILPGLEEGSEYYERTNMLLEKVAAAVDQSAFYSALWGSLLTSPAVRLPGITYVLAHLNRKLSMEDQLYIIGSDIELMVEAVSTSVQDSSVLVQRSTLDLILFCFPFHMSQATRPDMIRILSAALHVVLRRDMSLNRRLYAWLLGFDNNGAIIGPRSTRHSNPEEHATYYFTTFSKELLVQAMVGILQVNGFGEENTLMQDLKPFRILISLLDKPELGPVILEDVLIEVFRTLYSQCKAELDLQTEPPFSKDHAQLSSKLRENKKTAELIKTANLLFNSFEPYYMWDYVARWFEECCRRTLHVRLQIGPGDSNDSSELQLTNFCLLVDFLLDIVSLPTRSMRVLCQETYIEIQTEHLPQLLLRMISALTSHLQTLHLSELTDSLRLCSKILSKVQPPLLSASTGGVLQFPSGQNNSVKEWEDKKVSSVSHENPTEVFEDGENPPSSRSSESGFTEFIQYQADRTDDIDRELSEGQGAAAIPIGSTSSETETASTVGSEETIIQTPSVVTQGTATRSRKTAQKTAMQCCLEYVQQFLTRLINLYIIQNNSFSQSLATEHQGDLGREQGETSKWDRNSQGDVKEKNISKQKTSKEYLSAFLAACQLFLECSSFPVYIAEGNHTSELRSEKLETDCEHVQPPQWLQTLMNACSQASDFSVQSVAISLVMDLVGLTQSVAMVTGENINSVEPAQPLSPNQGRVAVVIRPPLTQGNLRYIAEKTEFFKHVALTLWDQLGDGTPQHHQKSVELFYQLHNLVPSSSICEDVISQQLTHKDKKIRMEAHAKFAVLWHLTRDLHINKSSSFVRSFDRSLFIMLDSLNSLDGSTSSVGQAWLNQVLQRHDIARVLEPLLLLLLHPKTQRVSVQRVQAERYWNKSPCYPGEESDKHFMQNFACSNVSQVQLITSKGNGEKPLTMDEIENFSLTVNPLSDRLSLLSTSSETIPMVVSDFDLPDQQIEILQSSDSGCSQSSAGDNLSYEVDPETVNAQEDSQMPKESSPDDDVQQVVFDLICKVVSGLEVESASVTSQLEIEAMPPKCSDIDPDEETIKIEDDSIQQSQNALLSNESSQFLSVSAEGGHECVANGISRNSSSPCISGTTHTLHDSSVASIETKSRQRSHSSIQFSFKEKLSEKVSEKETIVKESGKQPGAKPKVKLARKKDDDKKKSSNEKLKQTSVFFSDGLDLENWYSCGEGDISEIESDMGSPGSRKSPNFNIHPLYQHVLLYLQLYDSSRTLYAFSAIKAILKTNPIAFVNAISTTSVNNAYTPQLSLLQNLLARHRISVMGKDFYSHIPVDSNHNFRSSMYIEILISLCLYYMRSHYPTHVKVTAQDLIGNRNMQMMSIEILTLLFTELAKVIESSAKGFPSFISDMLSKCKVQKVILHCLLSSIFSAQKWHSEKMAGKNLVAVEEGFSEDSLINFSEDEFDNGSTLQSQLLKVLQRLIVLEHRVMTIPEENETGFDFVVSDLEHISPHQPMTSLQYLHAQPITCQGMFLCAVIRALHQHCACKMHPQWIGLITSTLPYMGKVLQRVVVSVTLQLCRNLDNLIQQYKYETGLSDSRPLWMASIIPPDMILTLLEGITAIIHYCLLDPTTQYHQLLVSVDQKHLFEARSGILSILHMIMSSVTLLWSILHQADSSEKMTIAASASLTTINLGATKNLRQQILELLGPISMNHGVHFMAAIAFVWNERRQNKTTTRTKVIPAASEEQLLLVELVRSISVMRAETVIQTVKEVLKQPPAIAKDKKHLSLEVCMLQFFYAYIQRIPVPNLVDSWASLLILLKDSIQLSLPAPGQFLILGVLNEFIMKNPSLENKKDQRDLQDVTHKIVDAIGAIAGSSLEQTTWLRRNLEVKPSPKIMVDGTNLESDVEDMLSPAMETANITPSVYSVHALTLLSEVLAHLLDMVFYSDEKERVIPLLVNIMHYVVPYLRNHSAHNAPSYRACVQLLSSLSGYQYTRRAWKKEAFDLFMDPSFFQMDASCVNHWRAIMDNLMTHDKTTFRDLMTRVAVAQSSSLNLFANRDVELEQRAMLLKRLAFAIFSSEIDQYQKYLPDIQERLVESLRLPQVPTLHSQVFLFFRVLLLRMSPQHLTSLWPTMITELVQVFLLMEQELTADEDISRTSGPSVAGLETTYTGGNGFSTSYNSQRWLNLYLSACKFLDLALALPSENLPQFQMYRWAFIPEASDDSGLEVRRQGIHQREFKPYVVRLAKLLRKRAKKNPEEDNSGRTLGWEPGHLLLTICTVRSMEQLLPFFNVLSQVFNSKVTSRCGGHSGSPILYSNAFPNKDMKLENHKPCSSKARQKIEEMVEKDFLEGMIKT
inactive: bafetinib -0.091 | mubritinib 0.127 | [8] 0.106 | [9] -0.051 | silmitasertib -0.056 | [10] 0

EEF2K (UniProt O00418)
inactive: [1] 0.007 | [4] -0.108 | [5] 0 | tipifarnib -0.092 | mubritinib -0.371 | [8] -0.119 | [9] -0.114 | vorinostat 0.19 | citarinostat -0.05 | silmitasertib 0.216 | [10] 0.178 | [11] 0.012

ELF1 (UniProt P32519)
UniProt P32519, sequence (P32519 whole entry, looked up): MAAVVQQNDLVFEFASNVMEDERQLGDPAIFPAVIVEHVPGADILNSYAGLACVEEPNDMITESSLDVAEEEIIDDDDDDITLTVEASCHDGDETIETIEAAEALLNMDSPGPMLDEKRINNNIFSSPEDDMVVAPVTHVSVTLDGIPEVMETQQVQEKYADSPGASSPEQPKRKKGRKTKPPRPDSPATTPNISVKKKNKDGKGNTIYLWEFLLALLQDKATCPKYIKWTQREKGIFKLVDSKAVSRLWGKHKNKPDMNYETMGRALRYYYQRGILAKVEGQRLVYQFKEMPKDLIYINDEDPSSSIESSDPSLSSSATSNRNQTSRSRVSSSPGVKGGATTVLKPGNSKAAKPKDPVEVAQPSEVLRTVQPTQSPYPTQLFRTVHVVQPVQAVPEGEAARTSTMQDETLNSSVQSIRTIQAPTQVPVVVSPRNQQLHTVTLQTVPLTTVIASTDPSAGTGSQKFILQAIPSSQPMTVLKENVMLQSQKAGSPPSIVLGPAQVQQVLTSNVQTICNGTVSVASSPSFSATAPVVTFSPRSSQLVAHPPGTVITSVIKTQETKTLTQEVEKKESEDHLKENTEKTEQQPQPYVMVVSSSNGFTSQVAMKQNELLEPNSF
inactive: nilotinib 0.096 | [2] -0.028 | dasatinib -0.134 | [3] 0.122 | [4] 0.003 | [5] 0.049 | tipifarnib -0.024 | [6] -0.124 | [7] -0.044 | entinostat -0.11 | citarinostat -0.089 | [10] -0.075 | [11] -0.18

EEF1D isoform 3 (UniProt P29692)
UniProt P29692, sequence (P29692 whole entry, looked up): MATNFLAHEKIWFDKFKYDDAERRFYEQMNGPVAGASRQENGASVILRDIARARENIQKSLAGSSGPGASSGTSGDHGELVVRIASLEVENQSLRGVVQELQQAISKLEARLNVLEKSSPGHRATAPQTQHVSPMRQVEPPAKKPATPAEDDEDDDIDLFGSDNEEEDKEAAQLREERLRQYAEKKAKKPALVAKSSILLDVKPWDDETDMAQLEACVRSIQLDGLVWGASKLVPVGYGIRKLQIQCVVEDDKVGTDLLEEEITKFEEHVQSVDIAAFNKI
inactive: mubritinib -0.014 | [8] 0.2 | silmitasertib -0.401

DHPS (UniProt M0R1T2)
inactive: bafetinib 0.081 | [6] 0.063 | entinostat 0.072

CTNNBL1 (UniProt Q8WYA6)
UniProt Q8WYA6, sequence (Q8WYA6 whole entry, looked up): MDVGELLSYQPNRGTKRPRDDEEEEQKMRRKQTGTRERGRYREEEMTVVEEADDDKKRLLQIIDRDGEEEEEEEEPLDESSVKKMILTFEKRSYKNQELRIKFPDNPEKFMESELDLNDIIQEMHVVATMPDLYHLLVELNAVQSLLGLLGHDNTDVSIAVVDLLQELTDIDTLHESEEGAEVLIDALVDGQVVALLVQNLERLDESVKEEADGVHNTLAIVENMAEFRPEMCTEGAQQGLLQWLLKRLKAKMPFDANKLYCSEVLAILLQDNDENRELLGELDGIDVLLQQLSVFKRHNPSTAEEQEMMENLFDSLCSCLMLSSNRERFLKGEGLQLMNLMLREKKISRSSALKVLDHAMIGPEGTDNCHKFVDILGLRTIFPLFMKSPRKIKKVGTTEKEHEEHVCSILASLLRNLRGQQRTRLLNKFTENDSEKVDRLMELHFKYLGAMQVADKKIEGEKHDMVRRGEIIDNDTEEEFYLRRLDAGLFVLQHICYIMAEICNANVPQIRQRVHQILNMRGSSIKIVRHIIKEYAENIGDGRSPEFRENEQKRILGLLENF
inactive: bafetinib -0.12 | tipifarnib 0.022 | [9] 0.175 | citarinostat 0.057 | [11] -0.068

DLK1 (UniProt P80370)
inactive: dasatinib -0.012 | [4] -0.279 | [9] -0.061 | citarinostat -0.018 | [10] -0.109 | [11] -0.203

CTSS (UniProt P25774)
UniProt P25774, sequence (P25774 whole entry, looked up): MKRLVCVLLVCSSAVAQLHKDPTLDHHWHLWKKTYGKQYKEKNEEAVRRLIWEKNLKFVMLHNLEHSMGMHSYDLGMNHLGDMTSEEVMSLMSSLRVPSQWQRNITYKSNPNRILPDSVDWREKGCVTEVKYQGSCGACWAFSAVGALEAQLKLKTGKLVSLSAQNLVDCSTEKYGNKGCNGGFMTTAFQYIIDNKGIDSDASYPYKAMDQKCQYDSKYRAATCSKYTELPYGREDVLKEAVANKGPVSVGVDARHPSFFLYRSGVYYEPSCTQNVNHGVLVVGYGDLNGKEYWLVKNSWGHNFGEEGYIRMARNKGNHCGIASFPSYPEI
inactive: [1] -0.063 | dasatinib 0.052 | [4] -0.07 | [5] -0.028 | [6] -0.054 | [9] 0.053 | entinostat -0.013 | vorinostat 0.15 | citarinostat 0.19 | [11] -0.089

EPHX2 (UniProt E5RI53)
inactive: bafetinib -0.17 | [10] -0.058

DOLPP1 (UniProt Q86YN1)
inactive: bafetinib -0.089 | nilotinib 0.035 | [2] -0.062 | [3] -0.023 | [4] -0.045 | [5] -0.006 | tipifarnib 0.075 | mubritinib 0.021 | [7] -0.102 | [8] -0.053 | [9] -0.003 | citarinostat 0.075 | silmitasertib 0.008 | [11] -0.007

CWF19L2 (UniProt Q2TBE0)
inactive: [1] -0.285 | dasatinib 0.118 | [4] -0.102 | [5] 0.001 | tipifarnib 0.083 | [6] 0.129 | [7] 0.013 | entinostat -0.134 | vorinostat -0.184 | citarinostat 0.13 | [11] -0.001

DYNC1I2 isoform 2 (UniProt Q13409)
inactive: bafetinib -0.038 | [4] -0.311 | [5] -0.067 | tipifarnib 0.177 | mubritinib 0.067 | [6] 0.181 | [7] 0 | [8] -0.037 | entinostat -0.206 | citarinostat 0.094 | silmitasertib -0.154 | [10] -0.127 | [11] -0.035

DNAL1 (UniProt Q4LDG9)
UniProt Q4LDG9, sequence (Q4LDG9 whole entry, looked up): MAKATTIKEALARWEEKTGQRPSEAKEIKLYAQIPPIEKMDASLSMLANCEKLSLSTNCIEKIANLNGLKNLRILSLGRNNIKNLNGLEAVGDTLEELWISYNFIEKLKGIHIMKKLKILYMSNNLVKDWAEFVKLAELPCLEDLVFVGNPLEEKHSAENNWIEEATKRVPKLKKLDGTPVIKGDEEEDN
inactive: bafetinib 0.035 | dasatinib 0.017 | [4] 0.186 | [5] 0.012 | [7] 0.035 | [9] 0.05 | [10] -0.26

DCAF12 (UniProt Q5T6F0)
inactive: [1] 0.124 | mubritinib 0.087 | [6] -0.025 | [8] -0.201 | entinostat -0.003 | vorinostat -0.021 | citarinostat -0.033 | silmitasertib 0.051 | [11] 0.055

EZH2 isoform 2 (UniProt Q15910)
inactive: bafetinib 0.146 | dasatinib -0.113 | [4] 0.055 | tipifarnib -0.021 | mubritinib -0.097 | [6] 0.316 | [7] -0.004 | [8] 0.342 | [9] 0.33 | entinostat -0.039 | silmitasertib 0.046 | [10] -0.118

FAM117B (UniProt Q6P1L5)
inactive: [1] 0.01 | dasatinib 0.207 | [4] -0.029 | [5] 0.072 | [7] -0.159 | [9] 0.229 | vorinostat 0.059 | citarinostat -0.047 | [10] -0.144 | [11] 0.105

ELMO1 (UniProt Q92556)
inactive: bafetinib 0.033 | nilotinib -0.038 | [2] 0.026 | dasatinib 0.03 | [3] -0.001 | [5] 0.06 | mubritinib -0.087 | [6] -0.07 | [8] -0.146 | [9] -0.316 | entinostat 0.093 | silmitasertib 0.04 | [10] -0.104
